Results filed as inconclusive are left out. Unmarked numbers belong to inactive results. Calls of active or inactive are those of the source. Calls come from the whole dose curve; as a rule, active = well fitted inhibition curve with a large enough effect; inconclusive = small, poorly fitted or top-dose-only effect; inactive = flat fitted curve, though single readings scatter. Where a SMILES comes first, the peptide text is derived from it. [ ]: non-standard residue; d: D form. ξ: configuration not given here. ξLac(3-iPr) = CC(C)CC(O)C(=O)O; NMeV = CN[CH](C(=O)O)C(C)C; βAla = NCCC(=O)O
tested on: CRL-7250; assay: Cytotoxic Profiling of Annotated Libraries Using Quantitative High-Throughput Screening (AID 1296008); details: Five cell lines viability, CellTiter-Glo ATP luminescence, 48-72 h; max response: hits give low values; note: nearly all actives have a fitted effect of over 60% in size
Method in brief: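 Compounds were pin-transferred onto cells and incubated 48 or 72 hr at 37 degree Celsius, 95% humidity. CellTiter-Glo was added, plates sat 10 min at room temperature, then ATP-coupled luminescence was imaged as the viability read-out.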
% is set by controls: 0 for no effect and ±100 for the full control effect; potency is the fitted concentration of half-maximal effect.

SMILES | outcome | Potency | max response [%]
CCC(O)C(C)C1CCC(C(C)C(=O)O)O1 (stereo unspecified) | inactive |  | 
CN1CCN(c2ccc(C(=O)Nc3n[nH]c4ccc(Cc5cc(F)cc(F)c5)cc34)c(NC3CCOCC3)c2)CC1 |  | 20.9 µM (active) | 
CCC(Nc1ncnc2nc[nH]c12)c1nc2cccc(F)c2c(=O)n1-c1ccccc1 (stereo unspecified) |  |  | -7.4
C[C@H](Nc1ncnc2nc[nH]c12)c1cc2ccc(F)cc2nc1-c1ccccn1 |  |  | -2.06
C=C1[C@H](OC(C)=O)[C@H]2[C@@H](OC(C)=O)[C@](C)(OC(C)=O)C[C@]2(OC(C)=O)C(=O)[C@H](C)/C=C/C(C)(C)C(=O)[C@H](OC(=O)C(C)CC)[C@H]1OC(C)=O (stereo partly specified) |  |  | -1.41
COc1ccc(CN2C(=O)C(=O)c3cc(S(=O)(=O)N4CCC[C@H]4COc4cccnc4)ccc32)cc1 | inactive |  | 
CC(C)CC1OC(=O)C2CCCN2C(=O)CCNC(=O)C(Cc2ccccc2)NC(=O)C(C(C)C)N(C)C(=O)C(C(C)C)N(C)C1=O (stereo unspecified) (cyclo([ξLac(3-iPr)][NMeV][NMeV]F[βAla]P); configuration not given here) |  |  | 2.18
CC(C)(C)c1ccc(S(=O)(=O)Nc2ccc(Cl)cc2C(=O)c2cc[n+]([O-])cc2)cc1 |  |  | -19.6
O=C1NC(=O)C(c2cn3c4c(cccc24)CCC3)C1c1c[nH]c2ccccc12 (stereo unspecified) |  | 5.8 µM (active) | 
O=C(Nc1ccccc1-c1cn2c(CN3CCNCC3)csc2n1)c1ccc2ccccc2n1 | inactive |  | 
CCC1=CC2CN(C1)Cc1c([nH]c3ccccc13)[C@@](C(=O)OC)(c1cc3c(cc1OC)N(C)[C@H]1[C@@](O)(C(=O)OC)[C@H](OC(C)=O)[C@]4(CC)C=CCN5CC[C@]31[C@@H]54)C2 (stereo partly specified) |  | 0.126 µM (active) | 
CC1(C)CCC2(C(=O)OC3OC(CO)C(O)C(O)C3O)CCC3(C)C(=CCC4C5(C)CCC(OC6OC(C(=O)O)C(OC7OC(CO)C(O)C(O)C7O)C(OC7OC(CO)C(O)C(O)C7O)C6O)C(C)(C)C5CCC43C)C2C1 (stereo unspecified) |  |  | 3.03
OC[C@H]1O[C@@H](OCCc2ccc(O)cc2)[C@H](O[C@@H]2OC[C@](O)(CO)[C@H]2O)[C@@H](O)[C@@H]1O |  |  | -6.14
C[C@@H]1CN(Cc2ccccc2)C[C@H]1c1nc2c(cnn2C2CCOCC2)c(=O)[nH]1 |  |  | -0.22
COc1cc(Nc2nc3c(s2)CCCC3c2ccc(F)cc2)ccc1-n1cnc(C)c1 (stereo unspecified) |  | 14.6 µM (active) | 
COC(=O)c1cc(OC)c(O[C@@H]2O[C@@H](C)[C@H](O)[C@@H](O)[C@H]2O)c(OC)c1 | inactive |  | 
C=C1CC[C@@H]2[C@](C)(CO[C@@H]3O[C@H](CO)[C@@H](O)[C@H](O)[C@H]3O)[C@H](O)CC[C@@]2(C)[C@@H]1C/C=C1/C(=O)OC[C@H]1O |  |  | 4.42
COC(C(=O)N1Cc2[nH]nc(NC(=O)c3ccc(N4CCN(C)CC4)cc3)c2C1)c1ccccc1 (stereo unspecified) |  | 1.84 µM (active) | 
CC(=O)O[C@H]1[C@@H](O)[C@H](O[C@H]2[C@@H]3C=CO[C@@H](O[C@H]4O[C@@H](CO)[C@H](O)[C@@H](O)[C@@H]4O)[C@@H]3[C@@]3(CO)O[C@@H]23)O[C@@H](C)[C@@H]1OC(=O)/C=C/c1ccccc1 |  |  | -1.67
COC1CC(O[C@H]2CC[C@@]3(C)C(CCC4C3[C@H](OC(C)=O)[C@@H](OC(=O)/C=C/c3ccccc3)[C@]3(C)C(C(C)=O)CC[C@]43O)C2)OC(C)C1OC1CC(OC)C(OC2CC(OC)C(OC3OC(C)C(OC4OC(CO)C(O)C(O)C4O)C(OC)C3O)C(C)O2)C(C)O1 (stereo partly specified) |  |  | -13.2
C=C1C(=O)O[C@@H]2C[C@H](C)[C@@]3(O)C=C(C(C)=O)[C@]4(CC3C[C@H]12)C(=O)O[C@H]1C[C@@H](C)C(CCC(C)=O)=CC[C@H]14 (stereo partly specified) | inactive |  | 
Cc1ccc(NC(=O)C(=O)NC2CC(C)(C)NC(C)(C)C2)cc1 | inactive |  | 
O=C1OCc2cc3cccc(O[C@@H]4O[C@H](CO)[C@@H](O)[C@H](O)[C@H]4O)c3c(O)c21 |  |  | 3.34
O=C(CN1C(=O)C2(CCCC2)NCC1c1cc(F)cc(F)c1)Nc1ccc2c(c1)CC1(C2)C(=O)Nc2ncccc21 (stereo unspecified) | inactive |  | 
CS(=O)(=O)N1CCC(NC(=O)c2[nH]ncc2NC(=O)c2c(Cl)cccc2Cl)CC1 |  | 3.26 µM (active) | 
Cn1c(=O)n(-c2ccc(C(C)(C)C#N)cc2)c2c3cc(C#Cc4cccnc4)ccc3ncc21 |  | 0.0224 µM (active) | 

Source: PubChem BioAssay (NCATS)
